Like-named read-outs stand apart in the source and are kept apart here.
How the values were obtained:
Parameters in all cases: species or system human, MV4-11 + K-562 + COLO205 + SK-N-BE2 + OVCAR-8
[1] = tested on: ACVR1B; conditions: read-out: apparent Kd, compound concentrations: 100 nM and 1000 nM (sheet 'Samples'), n = 1
[2] = tested on: ACVR1; conditions: read-out: apparent Kd, compound concentrations: 100 nM and 1000 nM (sheet 'Samples'), n = 1
[3] = tested on: CSNK1A1; conditions: read-out: apparent Kd, compound concentrations: 100 nM and 1000 nM (sheet 'Samples'), n = 1
[4] = tested on: CSNK1D; conditions: read-out: apparent Kd, compound concentrations: 100 nM and 1000 nM (sheet 'Samples'), n = 1
[5] = tested on: CSNK1E; conditions: read-out: apparent Kd, compound concentrations: 100 nM and 1000 nM (sheet 'Samples'), n = 1
[6] = tested on: DDR1; conditions: read-out: apparent Kd, compound concentrations: 100 nM and 1000 nM (sheet 'Samples'), n = 1
[7] = tested on: DDR2; conditions: read-out: apparent Kd, compound concentrations: 100 nM and 1000 nM (sheet 'Samples'), n = 1
[8] = tested on: GAK; conditions: read-out: apparent Kd, compound concentrations: 100 nM and 1000 nM (sheet 'Samples'), n = 1
[9] = tested on: MAPK10; conditions: read-out: apparent Kd, compound concentrations: 100 nM and 1000 nM (sheet 'Samples'), n = 1
[10] = tested on: MAPK11; conditions: read-out: apparent Kd, compound concentrations: 100 nM and 1000 nM (sheet 'Samples'), n = 1
[11] = tested on: MAPK14; conditions: read-out: apparent Kd, compound concentrations: 100 nM and 1000 nM (sheet 'Samples'), n = 1
[12] = tested on: MAPK9; conditions: read-out: apparent Kd, compound concentrations: 100 nM and 1000 nM (sheet 'Samples'), n = 1
[13] = tested on: MAPKAPK2; conditions: read-out: apparent Kd, compound concentrations: 100 nM and 1000 nM (sheet 'Samples'), n = 1
[14] = tested on: PRKD2; conditions: read-out: apparent Kd, compound concentrations: 100 nM and 1000 nM (sheet 'Samples'), n = 1
[15] = tested on: RIPK2; conditions: read-out: apparent Kd, compound concentrations: 100 nM and 1000 nM (sheet 'Samples'), n = 1
[16] = tested on: TGFBR1; conditions: read-out: apparent Kd, compound concentrations: 100 nM and 1000 nM (sheet 'Samples'), n = 1
[17] = tested on: AGPS; conditions: read-out: apparent Kd; compound concentrations: 100 nM and 1000 nM (sheet 'Samples'), CATDS: 9.4477869255485902E-2; n = 1
[18] = tested on: ILK; conditions: read-out: apparent Kd; compound concentrations: 100 nM and 1000 nM (sheet 'Samples'), CATDS: 9.8525851125826097E-2; n = 1
[19] = tested on: MDN1; conditions: read-out: apparent Kd; compound concentrations: 100 nM and 1000 nM (sheet 'Samples'), CATDS: 9.4286494514119495E-2; n = 1
[20] = tested on: TESK2; conditions: read-out: apparent Kd; compound concentrations: 100 nM and 1000 nM (sheet 'Samples'), CATDS: 9.9817052034954598E-2; n = 1
[21] = tested on: CIT; conditions: read-out: apparent Kd; compound concentrations: 100 nM and 1000 nM (sheet 'Samples'), CATDS: 4.5392232292010899E-2; n = 1
[22] = tested on: JAK1; conditions: read-out: apparent Kd; compound concentrations: 100 nM and 1000 nM (sheet 'Samples'), CATDS: 2.6628241709745499E-2; n = 1
[23] = tested on: MAPK8; conditions: read-out: apparent Kd; compound concentrations: 100 nM and 1000 nM (sheet 'Samples'), CATDS: 2.73704072863558E-2; n = 1
[24] = tested on: MYLK3; conditions: read-out: apparent Kd; compound concentrations: 100 nM and 1000 nM (sheet 'Samples'), CATDS: 2.9739343508474202E-2; n = 1
[25] = tested on: NLK; conditions: read-out: apparent Kd; compound concentrations: 100 nM and 1000 nM (sheet 'Samples'), CATDS: 4.6610928560784803E-2; n = 1
[26] = tested on: PKN3; conditions: read-out: apparent Kd; compound concentrations: 100 nM and 1000 nM (sheet 'Samples'), CATDS: 2.84976438170014E-2; n = 1
[27] = tested on: PRKD3; conditions: read-out: apparent Kd; compound concentrations: 100 nM and 1000 nM (sheet 'Samples'), CATDS: 2.77377290368628E-2; n = 1
[28] = tested on: RIPK3; conditions: read-out: apparent Kd; compound concentrations: 100 nM and 1000 nM (sheet 'Samples'), CATDS: 2.3985776131164802E-2; n = 1
[29] = tested on: TNIK; conditions: read-out: apparent Kd; compound concentrations: 100 nM and 1000 nM (sheet 'Samples'), CATDS: 2.6108076869188701E-2; n = 1

Q: Which results are given for CN1CCN(CCCNc2nccc(-c3c(-c4ccc(F)cc4)nn4cc(C(N)=O)ccc34)n2)CC1 [GW622475X]?
A: potency estimated from few doses ([1]; CATDS: 0.21340745676279499): 0.0165 µM; potency estimated from few doses ([2]; CATDS: 4.9335047128928999E-2): 0.488 µM; potency estimated from few doses ([3]; CATDS: 5.98915782601789E-2): 0.252 µM; potency estimated from few doses ([4]; CATDS: 0.221506901273927): 0.0156 µM; potency estimated from few doses ([5]; CATDS: 9.6112931202447002E-2): 0.0723 µM; potency estimated from few doses ([6]; CATDS: 4.72879881828875E-2): 0.576 µM; potency estimated from few doses ([7]; CATDS: 3.7607039392505398E-2): 1.9 µM; potency estimated from few doses ([8]; CATDS: 4.4963876201462499E-2): 0.712 µM; potency estimated from few doses ([9]; CATDS: 4.8287227118758103E-2): 0.53 µM; potency estimated from few doses ([10]; CATDS: 4.7431075480448899E-2): 0.569 µM; potency estimated from few doses ([11]; CATDS: 0.132847798162957): 0.0369 µM; potency estimated from few doses ([12]; CATDS: 6.4628535375358898E-2): 0.2 µM; potency estimated from few doses ([13]; CATDS: 0.150637698751246): 0.0293 µM; potency estimated from few doses ([14]; CATDS: 3.69212062314868E-2): 2.18 µM; potency estimated from few doses ([15]; CATDS: 5.3537616523073803E-2): 0.363 µM; potency estimated from few doses ([16]; CATDS: 8.1591289102362505E-2): 0.107 µM

Q: What does the source list for CN1CCN(CCCNc2nccc(-c3c(-c4ccc(F)cc4)nn4cc(C(F)(F)F)ccc34)n2)CC1 [GW621581X]?
A: potency estimated from few doses ([1]; CATDS: 0.17734677143715399): 0.667 µM; potency estimated from few doses [17]: 2.19 µM; potency estimated from few doses ([4]; CATDS: 0.11827296398223): 1.33 µM; potency estimated from few doses ([5]; CATDS: 9.3377022470402096E-2): 2.25 µM; potency estimated from few doses [18]: 1.97 µM; potency estimated from few doses ([11]; CATDS: 0.13638952707170801): 1.02 µM; potency estimated from few doses ([13]; CATDS: 0.13321456142161001): 1.07 µM; potency estimated from few doses [19]: 2.2 µM; potency estimated from few doses [20]: 1.91 µM

Q: What does the source list for Nc1nccc(-c2c(-c3ccc(F)cc3)ncn2C2CCC(O)CC2)n1 (centres unmarked) [SB-223133]?
A: potency estimated from few doses ([1]; CATDS: 5.67589208103269E-2): 0.0745 µM; potency estimated from few doses ([2]; CATDS: 2.5761015840506201E-2): 1.35 µM; potency estimated from few doses [21]: 0.14 µM; potency estimated from few doses ([3]; CATDS: 0.114009601510889): 0.015 µM; potency estimated from few doses ([4]; CATDS: 0.391959397884028): 0.00172 µM; potency estimated from few doses ([5]; CATDS: 0.26273499221924201): 0.0032 µM; potency estimated from few doses ([6]; CATDS: 4.8095496683990102E-2): 0.118 µM; potency estimated from few doses ([7]; CATDS: 4.5410766330070199E-2): 0.14 µM; potency estimated from few doses ([8]; CATDS: 2.6841490369303E-2): 1.07 µM; potency estimated from few doses [22]: 1.12 µM; potency estimated from few doses ([9]; CATDS: 4.9321772364443003E-2): 0.11 µM; potency estimated from few doses ([10]; CATDS: 2.6556217045786298E-2): 1.14 µM; potency estimated from few doses ([11]; CATDS: 9.6245202156368906E-2): 0.0214 µM; potency estimated from few doses [23]: 0.969 µM; potency estimated from few doses ([12]; CATDS: 5.3906209351099597E-2): 0.0856 µM; potency estimated from few doses ([13]; CATDS: 8.8407398731798204E-2): 0.0258 µM; potency estimated from few doses [24]: 0.653 µM; potency estimated from few doses [25]: 0.129 µM; potency estimated from few doses [26]: 0.794 µM; potency estimated from few doses ([14]; CATDS: 2.85113335407263E-2): 0.793 µM; potency estimated from few doses [27]: 0.906 µM; potency estimated from few doses ([15]; CATDS: 7.8449677339207394E-2): 0.0337 µM; potency estimated from few doses [28]: 2.14 µM; potency estimated from few doses ([16]; CATDS: 3.9958881168014597E-2): 0.21 µM; potency estimated from few doses [29]: 1.25 µM

— article PMC11062922 (Nature Chemical Biology, 2023)
